H9c2 protect – myocardial damage modulation in H9c2 cells. protection from H2O2 cell death, % at 20 µM. hit rate 0.63% among 360,000. AID 588492. H9c2 cardiomyocytes, H2O2 injury protection, ATPLite, 2 h;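 active means compounds giving at least 50% protection of heart cells from peroxide-induced death in the single-dose screen, raw or plate-pattern-corrected value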;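 further: 0% = DMSO wells with peroxide and 100% = DMSO wells without peroxide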
CRFR2-BP ag – agonists of human CRF-binding protein/CRF-R2 receptor complex; HEK293 CRF-R2/CRF-BP, calcium dye fluorescence (FLIPR); percent of saturating CRF peptide response; activation, % at 13.2 µM; hit rate 0.46% among 350,000;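 active means activation of at least 50%, plus an integration ratio under a set limit after plate pattern correction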;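 further: plate controls were neutral control wells without compound for no effect and CRF at EC100 for full effect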
PfG6PD inh – PfG6PD (Plasmodium falciparum) enzyme inhibition; PfGluPho enzyme, NADPH resazurin-diaphorase fluorescence; inhibition, % at 20 µM; hit rate 0.78% among 350,000;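 active means inhibition reaching at least a set limit at 20 µM in the primary screen, cut at about 59% in these data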;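 further: 0% = DMSO wells with substrate and 100% = DMSO wells lacking glucose-6-phosphate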
CRFR2-BP antag – CRF-BP/CRF-R2 complex antagonism; HEK293 CRF-R2/CRF-BP, CRF-induced calcium fluorescence; inhibition, % at 11.8 µM; hit rate 0.59% among 350,000; AID 588475;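 active means inhibition of the ligand-induced calcium signal above about 50% at the single tested concentration, limit read from the data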
aDG glyco act – alpha-DG glycosylation activation | Pro5-aDG cells, alpha-DG glycosylation AlphaScreen (IIH6); 0% Pro5, 100% B10-LARGE cell signal | activation, % at 10 µM | hit rate 0.22% among 360,000 | AID 624168;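 active means activation of at least 8% versus controls, or a plate z-score of at least 8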;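 further: Pro5 are CHO cells carrying HIG-tagged alpha-DG that lacks glycosylation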
FAS-TE inh – FAS thioesterase (human) inhibition; P49327; recombinant FAS-TE, OMFH fluorogenic substrate, fluorescence endpoint; inhibition, % at 15 µM; hit rate 0.67% among 360,000;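 active means compounds whose normalised, plate-corrected inhibition of enzyme fluorescence in the single-dose primary screen is 50% or more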;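 further: 0% = DMSO with enzyme and 100% = substrate without enzyme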
An asterisk follows results filed as active; i = inactive; nt = no result shown. This is a sample that favours compounds with a hit; in the whole collection about 3.2% have one here.

SMILES	H9c2 protect	CRFR2-BP ag	PfG6PD inh	CRFR2-BP antag	aDG glyco act	FAS-TE inh
CC(C)COc1ccc(CNC(=S)Nc2ccccc2)cc1Cl	-14	4	18	107*	0	18
CCC(C)(C)n1nnnc1C(c1cccc(C#N)c1)N1CCN(c2cccc(C)c2C)CC1 (stereo unspecified)	-3	-2	-8	51*	0	30
Cc1ccc(NS(=O)(=O)c2ccc(C(=O)N3CC(C)OC(C)C3)cc2)cc1 (stereo unspecified)	-7	83*	6	-29	0	-3
Cc1cc([N+](=O)[O-])ccc1NCc1ccco1	-3	0	6	59*	0	-4
COC(=O)c1ccccc1-c1c2ccc(=N)cc-2oc2cc(N)ccc12	-15	176*	-236	-92	0	-137
Cc1cc(O)c(C2=Nc3ccccc3SC(c3ccc(Cl)cc3)C2)c(=O)o1 (stereo unspecified)	-17	0	13	84*	0	-2
O=C1CCCc2c1sc1nc3n(c(=O)c21)CCCCC3	9	0	5	3	0	-2
CCOc1ccc(/C=C2\SC(=S)N(CCC(=O)Nc3ccccc3C(=O)O)C2=O)cc1	-9	-3	-1	55*	0	33
O=C(NCCOc1ccccc1)C1CCC(=O)N(CCCN2CCOCC2)C1 (stereo unspecified)	-2	-1	0	8	0	-9
COc1ccc(NCc2cc3ccccc3[nH]c2=O)cc1	62*	0	25	-9	0	-9
CCOc1ccccc1N(CC(=O)N1CCC(C(N)=O)CC1)S(=O)(=O)c1ccc(SC)cc1	0	-1	-2	75*	0	-4
C=CCN1C(=O)c2cccc3c(N4CCCCC4)ccc(c23)C1=O	-15	256*	15	-344	3	-167
CCOC(=O)C(CC(=O)c1ccccc1)CC(=O)c1ccccc1	0	-3	-5	-1	0	4
NC(=O)c1nsc(C(=O)N(CCc2ccccc2)C(C(=O)NC2CCCC2)c2ccco2)c1N (stereo unspecified)	78*	0	21	-1	0	19
CCOc1ccc(Cl)cc1/C=N/O	-3	-1	2	2	0	-5
Cc1ccc(-c2cc(C(=O)N/N=C/c3ccc([N+](=O)[O-])o3)c3ccccc3n2)o1	-20	-2	28	2	3	4
[O-][n+]1c2ccccc2c2n1CCN1CCOC21c1ccc(Cl)cc1 (stereo unspecified)	13	0	-5	0	2	-6
CN(C)c1c([N+](=O)[O-])ncn1C	2	0	-18	54*	0	1
COc1ccc(-c2cc(C(=O)O)nc3ccc4ccccc4c23)cc1OC	-20	-1	-4	58*	0	-2
CC(C)(C)OC(=O)NCCCCCNC(=O)c1[nH]cnc1C(=O)Nc1ccc(Cl)cc1	66*	0	25	4	2	26
CC(C)c1nc2cc(C(=O)N3CCNC(=O)C3c3cccc(F)c3)ccc2o1 (stereo unspecified)	3	2	14	-6	0	-4
FC(F)(F)c1nnc2ccc(N3CCCCCC3)nn12	0	-2	-3	-2	0	7
CCOC(=O)[C@]12CCCC=C1N(CCC1=CCCCC1)C(=O)[C@H](CC(=O)NCC1CCCCC1)C2	nt	nt	nt	nt	0	nt
O=C1CSC(c2nn(-c3ccccc3)cc2-c2cc3ccccc3oc2=O)N1Cc1ccco1 (stereo unspecified)	20	4	13	84*	0	18
CCc1ccc(C2C(C#N)=C(N)SC(N)=C2C#N)cc1	-4	50*	27	-26	1	-68
SMILES	H9c2 protect	CRFR2-BP ag	PfG6PD inh	CRFR2-BP antag	aDG glyco act	FAS-TE inh
O=C(CNS(=O)(=O)c1ccc([N+](=O)[O-])cc1)N/N=C/c1ccc(O)cc1O	55*	41	-30	-67	0	20
O=C(Oc1nsnc1N1CCOCC1)N(c1ccccc1)c1ccccc1	2	-1	17	4	1	7
O=C(Nc1ccccn1)C(=O)Nc1ccccn1	-4	0	0	9	0	-4
CCOc1ccc(NS(=O)(=O)c2ccc(NC(=O)C3CC3)cc2)cc1	-13	1	4	-8	1	2
Cc1ccc(C(C(=O)NCc2ccccc2)N(C(=O)c2ccccn2)c2ccccc2)o1 (stereo unspecified)	24	-1	-10	3	0	1
CC(C)(C)OC(=O)COc1ccc(/C=N/NC(=O)CN2CCCCC2)cc1	2	-3	-6	21	0	-4
Cc1cc(=O)[nH]c(N/N=C/C(C)c2ccccc2)n1 (stereo unspecified)	1	-2	42	5	0	-8
CC1(C)CC2CC(C)(CN2C(=O)COC(=O)Cn2[nH]c(=O)c3ccccc3c2=O)C1 (stereo unspecified)	52*	0	6	-22	0	2
Cc1ccc(C(=O)CC(=O)COc2ccc(Cl)cc2C)cc1	64*	-2	-15	-4	0	10
O=C1NC(=S)S/C1=C\c1cc(Cl)ccc1Cl	-19	30	-13	70*	0	50
CCN1CCN(C2=CC3=CC(=C(C#N)C#N)CCC3CC2)CC1 (stereo unspecified)	16	500*	-18	i	-1	-157
O=S(=O)(Nc1ccc(O)c2ncccc12)c1ccccc1F	60*	nt	nt	nt	0	-2
O=C(NCC(=O)N(Cc1cccs1)C(C(=O)NC1CCCCC1)c1ccncc1)c1ccco1 (stereo unspecified)	3	0	-9	-4	0	0
CC(C)(C)CNC(=O)c1cccc2c1C(=O)c1ccc(N3CCCC3)cc1S2(=O)=O	17	22	-1	44	0	-50
CCN(CC)Cc1cc(O)c(CN(CC)CC)cc1O	55*	8	76*	-7	0	-9
O=C(COC(=O)Cn1[nH]c(=O)c2ccccc2c1=O)NNC(=O)c1ccccc1	93*	4	3	-16	0	-4
Cc1cc(NS(=O)(=O)c2ccc(NC(=O)Cc3ccccc3)cc2)nc(C)n1	4	0	-9	2	0	-8
CC(=O)Nc1cccc(-c2cc(NC=O)c3ncc(-c4ccc(C(C)=O)cc4)n3c2)c1	93*	nt	nt	nt	0	-3
O=[N+]([O-])c1ccc(-c2ccc(/C=N/Nc3nc(NCc4ccccc4)nc(N4CCOCC4)n3)o2)cc1	-12	57*	1	-89	-1	35

Screening results as filed in PubChem BioAssay.
